Marburg entry inh = inhibitors of Marburg virus binding or cell entry; Marburg virus pseudotyped entry inhibition, cell reporter; Potency, µM (highest dose often 37.8 µM), for inactives: at the top dose activity change, negative = inhibition, hits mostly inhibitors; actives 1.8% (n = 300,000); AID 540276; calls by dose curve; tested in HEK293 cells; also: potency is read from the fitted curve at half-maximal effect
HCMV antiviral = blocks human cytomegalovirus replication; actives 4.5% (n = 410,000); activity change, negative = inhibition, % at 57.5 µM; HFF cells, HCMV-luciferase reporter, 72 h; stronger effect = lower value; in the data active = activity change below about -60%; inconclusive = no clear call, values can overlap the other calls; inactive = above about -39%
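HFF cells seeded 16 h at 37C, treated with compounds, infected with luciferase-reporter HCMV at MOI 1 PFU/cell; luciferase read at 72 h post infection, normalized to buffer-only and Salinomycin controls.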
Lassa entry inh = Lassa virus entry inhibition | Lassa virus pseudotype entry inhibition, cell reporter | Potency, µM (highest dose often 37.9 µM), for inactives: at the top dose activity change, negative = inhibition, usual class: inhibitors | actives 1.2% (n = 300,000); calls by dose curve; tested in HEK293 cells; also: potency is read from the fitted curve at half-maximal effect; nearly all actives have a fitted effect of over 50% in size
HCV inh = HCV inhibition | Huh7.5.1 HCVcc-Cre infection, luciferase reporter, 44 h | Potency, µM (titrated, usually from 41.8 µM), without a hit: top-dose activity change, negative = inhibition, usual class: inhibitors | actives 3.4% (n = 340,000) | AID 651820; active = well fitted inhibition curve with a large enough effect; inconclusive = small, poorly fitted or top-dose-only effect, or another doubt; inactive = no such curve, though single readings can be large or run the other way; also: potency is read from the fitted curve at half-maximal effect
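Antiviral activity was scored by luciferase reporter output from cells infected with HCVcc-Cre (~0.5 moi) in presence of compound, 44 h infection period, cells seeded 1,000/well 4 h prior.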
FMDV inh = antivirals against foot and mouth disease virus; Potency, µM (top dose mostly 57.9 µM), for inactives: at the top dose activity change, negative = inhibition, usual class: inhibitors; actives 1.2% (n = 410,000); AID 1159524; FMDV antiviral cell-based qHTS; calls by dose curve; tested in HEK293T cells; also: read-out not given here; potency is read from the fitted curve at half-maximal effect; nearly all actives have a fitted effect of over 45% in size
Numbers without * were called inactive; u = inconclusive; x = not tested or not shown; ! = not active in a repeat; [ ] = remark or other dose. Only some compounds are listed: those with a hit (about 7.9% of all), similar ones and a draw of the others. % is scaled to controls: 0 for no effect and ±100 for the full control effect.

SMILES	Marburg entry inh	HCMV antiviral	Lassa entry inh	HCV inh	FMDV inh
O=C(Nc1cccc(S(=O)(=O)N2CCCC2)c1)c1cccc(S(=O)(=O)N2CCOCC2)c1	x	-12.6	x	u	-16.5%
CN(C)c1ccc(/C=C/c2nnnn2-c2ccccc2)cc1	u	20.8	u	-14.5%	15.2%
CN(C)C(=O)Oc1c(Cl)cc(Cl)c2ccccc12	6.6%	-71.3*	7.4%	-7.9%	-22.2%
COC(=O)c1ccc(N2C(c3ccsc3)=Cc3cc4c(cc3C2CC(=O)c2ccco2)OCO4)cc1 (stereo not given)	x	-69.5*	x	x	5.4%
O=C(c1nn2c(C(F)(F)F)cc(-c3ccco3)nc2c1Br)N1CCCc2ccccc21	u	-17.1	u	12.6µM*!	0.0%
CSCCC(NC(=O)OCc1ccccc1)C(=O)NCc1cccnc1 (stereo not given)	x	-11.9	x	1.1%	-0.8%
COc1ccc2nc(NC(=O)C3CCN(S(=O)(=O)c4cccc5nsnc45)CC3)sc2c1	u	-74.8*	4.61µM*	u	7.94µM*
Cc1cccc(C(=O)N2CCc3cc(-c4nc(NC(=O)CN5CCCC5)sc4C)ccc32)c1	10µM*	1.2	u	12.6µM*	-21.2%
COc1ccc(C(=O)NC(=S)Nc2cccc(S(=O)(=O)N3CCOCC3)c2)cc1	-19.3%[46.1 µM]	-32.3	u	14.1µM*	0.0%
CCC(C)NS(=O)(=O)c1ccc(S(=O)(=O)N(CCc2ccc(OC)c(OC)c2)Cc2cccs2)cc1 (stereo not given)	3.55µM*	-64.2*	u	11.2µM*	-25.8%
S=C(NCc1ccccc1)N1CCN(Cc2ccc3c(c2)OCO3)CC1	u	-35.4	0.5%	2.6%	-2.8%
COc1cccc(CN2CCC(n3cc(C(=O)N4CCCCC4)nn3)CC2)c1OC	x	x	x	x	-7.7%
Cc1nn(-c2ccc(Cl)cc2)c2nc(-c3cccnc3)cc(C(F)(F)F)c12	-1.7%[46.1 µM]	36.1	-5.2%[46.1 µM]	x	-9.8%
Cc1ccc(-c2nc(NCCCN(C)C)c3ccccc3n2)cc1	x	26.3	x	x	33.5%
O=C(c1cc2nc(-c3cccs3)cc(C(F)(F)F)n2n1)N1CCCc2ccccc21	u	u	u	10µM*	0.0%
CCc1ccc(C(O)(CC(C)C)C(CN2CCOCC2)c2ccccc2)cc1 (stereo not given)	x	-89.9*	x	u	u
Cc1cccc2nc3ccccc3cc12	0.7%	-24.5	11.3%	-25.2%	46.4%
CCn1c(=NC(=O)CS(=O)(=O)c2ccc(F)cc2)sc2cccc(OC)c21	u	u	-35.8%	u	u
CN=C1NN=C(c2cc(C)n(-c3c(C)n(C)n(-c4ccccc4)c3=O)c2C)CS1	u	2.0	-14.7%[46.1 µM]	9.1%	-10.2%
CC(=O)Nc1ccc(NC(=O)COc2ccc(Br)cc2C)cc1	-26.0%	-17.2	8.5%	-6.7%	-6.2%
CN(C)c1ccc(/C=C/c2cc[n+](C)c3ccccc23)cc1	7.94µM*	-98.5*	u	11.2µM*	8.91µM*
COc1ccc(NC(=O)c2c(C)oc3ccc(O)c(CN4CCC(C)CC4)c23)cc1	11.2µM*	u	u	x	-12.4%
CCC1CC2C(=O)C(c3nc(C)cs3)=COC2CC1O (stereo not given)	0.1%[46.1 µM]	x	x	x	x
CCC(CC)C(=O)Nc1nc(-c2ccc3c(c2)CCN3C(=O)C2CC2)c(C)s1	u	-101.7*	11.2µM*	u	11.2µM*
Cc1cccc(NC(=O)C2CCN(S(=O)(=O)c3cccc4nsnc34)CC2)n1	-20.3%	-4.4	u	1.7%	u
SMILES	Marburg entry inh	HCMV antiviral	Lassa entry inh	HCV inh	FMDV inh
CCCCn1c2c(c(=N)c3ccccc31)CCC2	15.7%	-36.2	5.8%	-17.1%	-28.9%
COc1cc(OC)cc(-c2c(C#Cc3ccsc3)c3cc(-c4ccccc4OC)ccc3n2C)c1	x	-3.4	x	19.2%	-0.2%
Cc1ccc2c(c1)sc[n+]2Cc1ccccc1	u	29.2	14.2%	10µM*	36.1%
O=C(NC1CCN(Cc2ccccc2)CC1)C1CCN(S(=O)(=O)c2cccc3nsnc23)CC1	-1.5%	-61.7*	22.4%	8.3%	u
CC(=O)Nc1ccc(Oc2nc(-c3ccccn3)nc3ccccc23)cc1	u	-102.2*	u	u	u
COc1ccccc1-n1cnc2c(c1=O)c1nc3ccccc3nc1n2CCc1ccccc1	19.7%	u	16.5%	3.8%	-27.9%
O=C1[C@H]2[C@H]3[C@H](O)[C@H](O)C/C(=N\OC[C@@H](O)COCc4ccco4)[C@@H]3CC[C@H]2C(=O)N1C[C@@H]1CCCO1	3.6%[14.2 µM]	x	x	x	x
CCCC(O)(c1ccc(Cl)cc1)C(CN1CCOCC1)c1ccc(Cl)cc1 (stereo not given)	7.94µM*	-20.9	-16.4%[46.1 µM]	14.1%	u
CSc1ccc(CNc2nnnn2C)cc1	-16.0%[46.1 µM]	-80.6*	19.3%[46.1 µM]	4.4%	-15.8%
Oc1ccc(C2=NNC(=NCc3ccc4c(c3)OCO4)SC2)c(O)c1	u	-9.2	-12.3%	-15.0%	52.2%
CC(C)C(=O)NC(NC(=S)Nc1cccc2cccnc12)C(Cl)(Cl)Cl (stereo not given)	-29.9%	-8.6	-20.2%	u	-5.1%
CCn1c(=NC(=O)c2ccc(N3C(=O)CCC3=O)cc2)sc2c(OC)ccc(OC)c21	4.3%	-7.8	x	14.1µM*	u
CCOc1ccc2nc(NC(=O)C3CCCN(S(=O)(=O)c4cccs4)C3)sc2c1 (stereo not given)	u	-24.1	u	14.1µM*	u
S=C(Nc1ccccc1)Nc1cccc(Cl)c1Cl	x	-28.3	x	8.4%	22.2%
CCN(CC)CCCNC(=O)c1sc2nc3n(c(=O)c2c1C)CCCCC3	x	-15.2	1.2%[46.1 µM]	x	-17.0%
COc1ccc(N2CC(NC(=O)c3cc4ccccc4o3)CC2=O)cc1 (stereo not given)	x	-0.1	-0.6%[46.1 µM]	x	-21.1%
CS(=O)(=O)N1CCc2cc(-c3csc(NC(=O)Cc4cccs4)n3)ccc21	u	-94.2*	13µM*	1.41µM*	12.6µM*
Nc1ccccc1C#CC(=O)c1ccccc1	x	-99.6*	x	u	u
CN(C)c1ccc(/C=N/n2ncc3ccccc32)cc1	10.3µM*	x	13µM*	u	x
CCOC(=O)N/N=C1\C[C@@H](O)[C@@H](O)[C@@H]2[C@@H]3C(=O)N(c4ccc(F)cc4F)C(=O)[C@@H]3CC[C@@H]12	-21.5%[14.2 µM]	x	x	x	x
O=C(c1nn2c(C(F)(F)F)cc(-c3cccs3)nc2c1Br)N1CCCc2ccccc21	17.0%	-15.1	10.4%	u	21.4%
Cc1ccc(Nc2nc(-c3ccncc3)nc3ccccc23)cc1	2.24µM*	-1.1	1.0%	-62.2%	-25.3%
CCC(=O)NC(NC(=S)Nc1cccc2cccnc12)C(Cl)(Cl)Cl (stereo not given)	u	45.0	-2.5%	u	9.8%

Screening results deposited in PubChem by National Center for Advancing Translational Sciences (NCATS).
